# This is a sample that favours compounds with a hit; in the whole collection about 19% have one here.
# IL-1B inflam inh – blocks inflammasome-driven IL-1 beta release; THP-1 LPS/ATP IL-1B secretion, AlphaLISA, 16 h; active compounds read low; activity change, % at 57.5 µM; 4.7% of 360,000 active; in the data active = activity change below about -50%; inconclusive = mostly about -30% to -49%
#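 Secreted IL-1B measured by AlphaLISA bead assay after 16 h compound exposure of THP-1 cells; compounds (final up to 57.5 uM) added 1 h before LPS (250 ng/mL) and ATP (1.25 mM) stimulation; lower signal means less secretion.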
# HT1080-NT tox – kills 2HG-producing HT-1080-NT fibrosarcoma cells. Potency, µM (series often up to 46.1 µM), for the others: at the top dose activity, negative = less viability, most hits filed as cytotoxic. HT-1080-NT fibrosarcoma viability, CellTiter-Glo ATP luminescence, 48 h. 1.6% of 360,000 active. AID 686970;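 note: NT is the 2HG producing partner of a matched IDH1 knockdown line; potency is the fitted concentration of half-maximal effect; 0% = DMSO-treated cells and -100% = media-only wells without cells; nearly all actives have a fitted effect of over 55% in size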
#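 HT-1080-NT fibrosarcoma cells (2HG-overproducing), 750 cells/well in RPMI with 5% FBS, dosed after 2 h and incubated 48 h at 37C. CellTiter-Glo luminescence normalized to DMSO and no-cell wells; concentration-response curves fitted and classed.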
# DT40 TDP1 CPT – growth inhibition of DT40 Tdp1-/-;hTDP1 cells with camptothecin (screen for TDP1 inhibitors); chicken DT40 Tdp1-/-;hTDP1 cells + 20 nM CPT, ATP luminescence, 48 h; Potency, µM (series often up to 46.2 µM), for inactives: top-dose activity change, negative = growth inhibition, hits mostly inhibitors; 12% of 420,000 active; note: potency is the fitted concentration of half-maximal effect; nearly all actives have a fitted effect of over 55% in size
#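 Cell growth measured by CellTiter-Glo luminescence after a minimum 48 h, 37 C compound exposure with 20 nM CPT in Tdp1-knockout DT40 cells stably expressing hTDP1, seeded 400/well; qHTS titration format.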
# HT1080 IDH1KD tx – HT-1080 IDH1 knockdown cell toxicity (counter line); Potency, µM (series often up to 46.1 µM), inactives show at the highest dose activity, negative = toxicity, most hits filed as cytotoxic; 2% of 360,000 active; HT-1080 IDH1 knockdown viability, ATP luminescence, 48 h;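 note: potency is the fitted concentration of half-maximal effect; 0% = DMSO wells and -100% = cell-free medium wells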
#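 CellTiter-Glo luminescence after 48 h compound exposure at 37 degrees C of IDH1-knockdown HT-1080 cells in 5% FBS RPMI. %Activity scaled between DMSO wells and cell-free media wells, with curves fitted and assigned curve classes.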
# DT40 TDP1 no CPT – qHTS for Inhibitors of human tyrosyl-DNA phosphodiesterase 1 (TDP1): qHTS in cells in absence of CPT; 15% of 420,000 active; DT40 Tdp1-/- hTDP1 cells, no CPT, ATP luminescence, 48 h; Potency, µM (highest dose often 46.2 µM), without a hit: top-dose activity change, negative = growth inhibition, most hits filed as inhibitors; note: potency is the fitted concentration of half-maximal effect; nearly all actives have a fitted effect of over 55% in size
#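 Cells were dispensed at 400 per well, compounds added by pin tool, plates incubated ≥48 hr at 37 °C, then CellTiter-Glo added for 30 min at room temperature before luminescence reading. Line: DT40 Tdp1-/- complemented with hTDP1; camptothecin omitted.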
# The depositor's hits bear a star; i = inactive; ? = inconclusive; . = not tested or not shown; [ ] = dose if it differs, or a comment. Unless noted, calls come from the whole dose curve; as a rule, active = well fitted curve in the direction sought with a large enough effect; inconclusive = small, poorly fitted or top-dose-only effect, or another doubt; inactive = no such curve, though single readings can be large; an effect the other way counts as inactive or inconclusive. Unless noted, % is set by controls: 0 for no effect and ±100 for the full control effect.
SMILES,IL-1B inflam inh,HT1080-NT tox,DT40 TDP1 CPT,HT1080 IDH1KD tx,DT40 TDP1 no CPT
COc1ccc(NC2=C3CC(C)CC=C3N(c3ccc(OC)cc3)C2=O)cc1 (stereo unspecified),-8,-16%,?,-10%,?
CN1C(=O)[C@@](O)(c2cn(C)c3ccccc23)c2cc(F)ccc21,-1,0%,8%,-19%,-1%
COc1ccc(C(C(=O)NC2CCCCC2)N(C(=O)c2ccco2)c2ccccc2C(C)=O)cc1OC (stereo unspecified),10,-11%,?,-4%,-24%
O=C(Nc1ccc(C(=O)N2CCN(c3ccncc3)CC2)cc1)c1ccc(Br)o1,-24,17%,-18%,11%,?
COc1ccc(C(C)=O)cc1Cn1c(C)c(C(=O)NCc2cccc(C(F)(F)F)c2)sc1=O,-22,-19%,?,?,?
CN(c1ccccc1)S(=O)(=O)c1cccc(NC(=O)Cn2cnc3ccccc3c2=O)c1,-1,-20%,21µM*,-9%[9.24 µM],16µM*
O=C(NCc1cccs1)c1cc(S(=O)(=O)N2CCOCC2)ccc1N1CCCC1,-2,4%,7%,-1%,-2%
Cc1cc(C)c(Nc2ncnc3c2cnn3C)c(C)c1,.,.,21µM*,.,16µM*
O=C(Nc1cccc(C(F)(F)F)c1)C(SCCO)c1ccccc1 (stereo unspecified),14,0%,12%,3%,?
CC(=O)Oc1cc2c(c(C)c1OC(C)=O)CC=C1[C@]3(C)CC[C@]4(C)CC[C@@](C)(C(=O)O)CC4[C@]3(C)CC[C@]12C (stereo partly specified),.,.,3.7µM*,.,4.6µM*
CCc1sc(Nc2cccc(C)c2)nc1-c1cc2cccc(OC)c2oc1=O,.,.,?,.,21µM*
COc1ccc(/C(C)=N/NC(=O)CNC(=O)/C=C\c2ccco2)cc1,84,0%,13µM*,-1%,9.2µM*
O=S(=O)(c1ccccc1)N1CCN(c2ccnc3cc(Cl)ccc23)CC1,-86*,-27%,16µM*,?,?
CN(C)C(=O)c1cccc(-c2cccc(-c3nc(C(=O)NCc4ccccc4)cc4c3[C@H](CCO)N(S(=O)C(C)(C)C)C4)c2)c1 (stereo partly specified),0,-16%,?,-19%,?
COc1cccc(C(CCc2cc(OC)c(OC)c(OC)c2)NC(C)=O)c1 (stereo unspecified),22,1%,10%,8%,-9%
CCCN(C(=O)Cc1nc(-c2ccc(OC)cc2)no1)c1ccccc1C,.,.,21µM*,.,?
CCN(CC)CCNC(=O)c1cc2c(=O)[nH]c3ccc(C)cc3c2s1,.,.,6%,.,-19%
O=C(NCc1ccccc1)C1C(c2ccc3c(c2)OCO3)=Nc2ccccc2N1C(=O)c1ccco1 (stereo unspecified),-15,13µM*,?,8.2µM*,?
COc1ccccc1-c1nnc(SCc2ccccn2)n1C,-11,9%,9%,2%,8%
CCOc1ccc2nc(N3CCC(C(=O)Nc4nnc(CC)s4)CC3)sc2c1,3,-3%,-26%,-3%,-1%
CCCCCCCCN1C(=O)[C@H](CC(=O)NCCC(C)C)C[C@@]2(C(=O)OCC)CCCC=C12,?,?,13µM*,?,12µM*
Cc1cn([C@H]2C[C@H](O)[C@@H](CNCC3=Cc4cc(O)ccc4OC3)O2)c(=O)[nH]c1=O,-21,-2%,-1%,-1%,-14%
CC(C)NC(=O)NC(=O)CN1C(=O)NC(Cc2c[nH]c3ccccc23)C1=O (stereo unspecified),0,0%,-11%,-3%,3%
Cc1cc(SCC(=O)N(C)C2CCCCC2)nc2ccccc12,-21,8%,0%,16%,1%
CC(=O)c1cccc(NC(=O)c2nc(-c3ccccc3)n(-c3ccccc3)n2)c1,.,.,21µM*,.,10µM*
SMILES,IL-1B inflam inh,HT1080-NT tox,DT40 TDP1 CPT,HT1080 IDH1KD tx,DT40 TDP1 no CPT
COc1ccc(C)cc1NC(=O)C1CCN(C(=O)C2CC(=O)N(c3ccc(C)cc3)C2)CC1 (stereo unspecified),-7,4%,4%,0%,-20%
NC(=O)C1CCCN(CCc2ccccc2)C1 (stereo unspecified),6,8%,-14%,3%,-11%
CCOC(=O)COc1ccc(Br)cc1/C=C\c1[nH]c(=O)[nH]c(=O)c1[N+](=O)[O-],i,-3%,23µM*,-11%,23µM*
Cc1noc(C)c1C(=O)OC(C(=O)NC1CCCC1)c1ccc(F)cc1 (stereo unspecified),2,21%,5%,-4%,33%
CCOC(=O)c1c(Nc2ccc(C)cc2)nnc(-c2ccccc2)c1-c1ccccc1,.,.,?,.,18µM*
Clc1ccc(Cn2ccc3ccccc32)cn1,52,?,-18%,-25%,-22%
COc1ccc(S(=O)(=O)N2CCN(c3ccc4nnc(-c5ccc(F)cc5)n4n3)CC2)cc1,-9,-21%,12µM*,-23%,15µM*
CCN(CC)CCCNC(=O)CSc1nc2nc(C)c(Cc3ccccc3C)c(C)n2n1,.,.,-27%,.,-25%
N#Cc1c(-c2ccccc2)nc2n(-c3ccccc3)nc(C(=O)Nc3ccccc3)n2c1=O,0,44%,?,20%,7.3µM*
CCn1cc(/C=C(\NC(=O)c2ccccc2Cl)C(=O)N2CCN(C)CC2)c2ccccc21,-1,-22%,-22%,-9%,?
COc1ccc(NC(=O)N2CC3(CCN(C(=O)c4cnccn4)CC3)C2)cc1,.,.,-17%,.,-22%
CCOc1ccc(/C=C/C(=O)c2ccccc2)cc1,?,6%,?,5%,?
COc1ccc(C(C)=O)cc1Cn1c(C)c(C(=O)NCc2ccc(C(C)C)cc2)sc1=O,26,-22%,?,-21%,?
COCCNc1oc(-c2ccc(Cl)cc2)nc1C#N,-56*,1%,1%,0%,-4%
CN(Cc1ccco1)C(=O)Cn1ncc2c([nH]c3ccccc32)c1=O,-2,-1%,0%,-4%,-19%
CC1CCCC(C)N1C(=O)Cc1ccccc1 (stereo unspecified),4,-1%,5%,45%,-16%
O=C(CC1S/C(=N/N=C/c2cccs2)NC1=O)Nc1ccc(Cl)cc1 (stereo unspecified),12,-1%,-14%,-8%,-2%
COc1cccc2cc(-c3nnc(Nc4ccccc4C)s3)c(=O)oc12,.,.,?,.,8.2µM*
CCOC(=O)[C@]12Cc3c(cc(OC)c(OC)c3OC)[C@H]1N(C1CCCCC1)C(=O)c1cc(OC)ccc12,-118*,12µM*,9.2µM*,12µM*,9.2µM*
CCOCCC(=O)Nc1cc(Cl)ccc1OC,7,12%,-6%,-3%,-15%
O=C1S/C(=C\c2ccc(Cl)cc2)C(=O)N1CCn1cnnn1,-62*,-4%,-8%,0%,?
COc1ccc(CCNC(=O)C(=O)c2cn(CC(=O)N3CCCC3)c3ccccc23)cc1,-9,-4%,-13%,1%,21µM*

# Source: PubChem
